For four molecules, outcome and AC50 results are on record in PubChem BioAssay (EPA / NIEHS).

Experiment [1] is described as follows: ATG_CRE_CIS: Attagene CIS-FACTORIAL HepG2 Assay for human cAMP Responsive Element (CRE) binding protein 3 (AID 2282926). The note with it: HepG2 CRE cis-reporter, Attagene multiplexed mRNA; actives raise or lower the signal. The method in brief:
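Liver-derived HepG2, transfected with a CRE-containing reporter panel, exposed 24 h; transcript levels sized and quantified by capillary electrophoresis of labelled amplicons; signal changes either way referenced to vehicle.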

Experiment [2] deals with CCAAT/enhancer-binding protein beta (Homo sapiens) (UniProt P17676). Description: ATG_C_EBP_CIS: Attagene CIS-FACTORIAL HepG2 Assay for human CCAAT/Enhancer Binding Protein (C/EBP) beta (AID 2282927). The note with it: HepG2 Attagene cis-factorial transcription factor reporter; actives raise or lower the signal. The procedure, abridged:
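Changes in reporter mRNA, rather than exogenous chimeric receptor activity, reflect native C/EBP signalling in transfected HepG2 cells dosed for 24 h; transcripts are detected by RT-PCR and capillary electrophoresis.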

Experiment [3] in a line: ATG_CMV_CIS: Attagene CIS-FACTORIAL HepG2 Assay for human CMV (Internal Marker) (AID 2282928).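 Note: endpoint acts as a background internal control marker rather than a target.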 The note with it: HepG2 CMV promoter reporter, transcription factor profiling; actives raise or lower the signal. The method in brief:
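24 h chemical treatment, HepG2 with transient multi-reporter transfection; RNA → oligo(dT) RT → PCR → 6-FAM extension → HpaI digest → CE fluorescence. Bidirectional fit, DMSO negative control.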

A short description of experiment [4]: ATG_DR4_LXR_CIS: Attagene CIS-FACTORIAL HepG2 Assay for human Liver X Receptor (LXR), DR4 submotif (AID 2282929). The settings on record: HepG2 Attagene DR4 cis-reporter, mRNA transcription; actives raise or lower the signal. The procedure, abridged: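 Fluorescence intensity of labelled reporter cDNA fragments, separated by capillary electrophoresis, gives the signal. HepG2 cells bearing cis-regulated reporter constructs were treated 24 h; activity fitted bidirectionally relative to DMSO negative control.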

Experiment [5] has as its target Aryl hydrocarbon receptor (Homo sapiens) (UniProt P35869). Description: ATG_Ahr_CIS: Attagene CIS-FACTORIAL HepG2 Assay for human Aryl Hydrocarbon Receptor (Ahr) (AID 2282930). The note with it: HepG2 AhR cis-factorial reporter transcription; actives raise or lower the signal. The method in brief:
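HepG2, transient MRTU (cis) transfection, 24 h exposure. RNA → cDNA → PCR → 6-FAM primer extension → HpaI 2 h 37 C → CE. Fit: bidirectional, DMSO baseline.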

The nature of experiment [6]: ATG_AP_1_CIS: Attagene CIS-FACTORIAL HepG2 Assay for human Activator Protein 1 (AP-1) (AID 2282931). The settings on record: HepG2 Attagene cis-factorial AP-1 reporter mRNA; actives raise or lower the signal. The method in brief: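 Multiplexed HepG2 reporter assay, 24 h dosing. mRNA induction detected by RT-PCR plus capillary electrophoresis. Activity fitted in both directions against DMSO.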

Experiment [7] is described as follows: ATG_AP_2_CIS: Attagene CIS-FACTORIAL HepG2 Assay for human Activator Protein 2 (AP-2) (AID 2282932). The settings on record: HepG2 AP-2 cis-reporter, Attagene transcription factor profiling; actives raise or lower the signal. The method in brief: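 Transiently transfected HepG2 cells are exposed to chemical for 24 h. Reporter transcripts are then measured as fluorescence following RT-PCR and capillary separation, and gain- or loss-of-signal is fitted relative to DMSO.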

Experiment [8] in a line: ATG_BRE_CIS: Attagene CIS-FACTORIAL HepG2 Assay for human Bone Morphogenetic Protein (BMP) Response Element (BRE) (AID 2282933). The note with it: HepG2 BMP response element reporter, Attagene transcription factor profiling; actives raise or lower the signal. The procedure, abridged:
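Gain- or loss-of-signal was derived by bidirectional fitting against DMSO controls. The signal came from reporter mRNA, measured by RT-PCR and capillary electrophoresis, in HepG2 cells transiently carrying multiple reporter units and dosed for 24 h.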

The target in experiment [9] is Transcription factor E2F1 (Homo sapiens) (UniProt Q01094). Description: ATG_E2F_CIS: Attagene CIS-FACTORIAL HepG2 Assay for human E2F Transcription Factor 1 (AID 2282935). The note with it: HepG2 Attagene cis-reporter, E2F reporter RNA transcripts; actives raise or lower the signal. The method in brief: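 Fluorescent RT-PCR products, digested with HpaI for 2 h at 37 C, are separated by capillary electrophoresis. Source RNA comes from transfected HepG2 cultures treated for 24 h.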
Chain of Transcription factor E2F1 (Homo sapiens) (Q01094 whole entry, looked up): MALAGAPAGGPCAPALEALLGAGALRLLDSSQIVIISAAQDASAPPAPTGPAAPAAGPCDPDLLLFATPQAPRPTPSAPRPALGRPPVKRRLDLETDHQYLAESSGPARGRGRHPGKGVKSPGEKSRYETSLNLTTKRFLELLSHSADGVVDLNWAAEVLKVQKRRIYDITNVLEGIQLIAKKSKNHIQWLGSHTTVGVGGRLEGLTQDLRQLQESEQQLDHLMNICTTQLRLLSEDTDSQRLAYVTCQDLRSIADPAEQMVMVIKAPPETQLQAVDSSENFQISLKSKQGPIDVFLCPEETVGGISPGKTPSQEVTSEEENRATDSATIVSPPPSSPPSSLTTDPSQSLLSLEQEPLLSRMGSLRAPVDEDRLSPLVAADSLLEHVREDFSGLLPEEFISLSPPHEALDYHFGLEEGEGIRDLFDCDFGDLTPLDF

Experiment [10] can be described thus: ATG_E_Box_CIS: Attagene CIS-FACTORIAL HepG2 Assay for human Enhancer Box (E-box) (AID 2282936). The note with it: HepG2 E-box cis-reporter transcription, actives raise or lower the signal. The method in brief:
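Fluorescent reporter fragments separated by capillary electrophoresis gave the signal; mRNA came from HepG2 cells transfected with cis-element reporters and treated 24 h. Curves fitted bidirectionally relative to DMSO controls.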

A short description of experiment [11]: ATG_EGR_CIS: Attagene CIS-FACTORIAL HepG2 Assay for human Early Growth Response 1 (EGR1) (AID 2282938). The settings on record: HepG2 Attagene CIS-FACTORIAL EGR reporter mRNA; actives raise or lower the signal. The method in brief: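 Activity is taken as induction or loss of reporter mRNA versus DMSO, fitted bidirectionally. Transcripts from cis-regulated reporter units in transiently transfected HepG2 were measured after 24 h by RT-PCR with capillary electrophoresis.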

Experiment [12] is described as follows: ATG_M_19_CIS: Attagene CIS-FACTORIAL HepG2 Assay for M19 Transcription Factor (Internal Marker) (AID 2282939). The note with it: HepG2 Attagene CIS-FACTORIAL M19 internal marker reporter; actives raise or lower the signal. The procedure, abridged:
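Following a 24 h exposure, RNA from transfected HepG2 cells was reverse-transcribed, PCR-amplified with reporter-specific primers, end-labelled with 6-FAM and HpaI-digested before capillary separation. Values represent gain or loss versus DMSO.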

Experiment [13] is described as follows: ATG_Ets_CIS: Attagene CIS-FACTORIAL HepG2 Assay for human Erythroblast Transformation Specific (ETS) (AID 2282941). The note with it: HepG2 ETS cis-reporter transcription, actives raise or lower the signal. The method in brief:
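Cis-regulated reporter mRNA induction in HepG2 (transient transfection), 24 h exposure, RT-PCR plus capillary electrophoresis detection; DMSO serves as negative control and baseline.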

Experiment [14] is described as follows: ATG_FoxO_CIS: Attagene CIS-FACTORIAL HepG2 Assay for human Forkhead box O (FoxO) (AID 2282943). The note with it: HepG2 Attagene cis-reporter, FoxO element, mRNA; actives raise or lower the signal. The procedure, abridged:
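Human hepatoma HepG2 cells carry transiently introduced reporter transcription units controlled by cis promoter elements. Chemical treatment lasted 24 h, and mRNA signal was compared with DMSO.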

The nature of experiment [15]: ATG_GATA_CIS: Attagene CIS-FACTORIAL HepG2 Assay for human GATA Binding Protein (AID 2282944). The settings on record: HepG2 GATA cis-element reporter, Attagene multiplex mRNA; actives raise or lower the signal. The procedure, abridged: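 DMSO serves as negative control and baseline for bidirectional fitting of reporter mRNA changes. HepG2 cells bearing transiently transfected cis-promoter reporters were exposed 24 h; transcripts detected via RT-PCR and capillary electrophoresis.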

The nature of experiment [16]: ATG_M_61_CIS: Attagene CIS-FACTORIAL HepG2 Assay for M61 Transcription Factor (Internal Marker) (AID 2282937). The settings on record: HepG2 Attagene CIS-FACTORIAL M61 internal marker reporter; actives raise or lower the signal. The procedure, abridged: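 Endogenous transcription factor activity in HepG2 is read through transiently transfected cis-element reporter units. After 24 h dosing, RNA undergoes reverse transcription, PCR and primer extension with 6-FAM before capillary electrophoresis; DMSO-referenced bidirectional fit.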

The target in experiment [17] is Hepatocyte nuclear factor 3-beta (Homo sapiens) (UniProt Q9Y261). Description: ATG_FoxA2_CIS: Attagene CIS-FACTORIAL HepG2 Assay for human Forkhead box A2 (FOXA2) (AID 2282942). The settings on record: HepG2 cis-reporter transcription factor activity, 24 h; actives raise or lower the signal. The procedure, abridged:
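Reporter transcript induction is measured by fluorescence after capillary electrophoresis of RT-PCR products from HepG2 cells exposed 24 h. Cis-regulated reporter units report endogenous factor activity; curves fitted both directions against DMSO.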

Experiment [18] can be described thus: ATG_GLI_CIS: Attagene CIS-FACTORIAL HepG2 Assay for human Zinc Finger Protein GLI1 (AID 2282945). The note with it: HepG2, Attagene cis-factorial reporter mRNA, GLI element; actives raise or lower the signal. The method in brief:
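Bidirectional curve fits relative to DMSO, using reporter mRNA levels from RT-PCR plus capillary electrophoresis. Cells were HepG2 transiently carrying cis-regulated reporter constructs, harvested 24 h after dosing.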

The target of experiment [19] is Retinoic acid receptor alpha (Homo sapiens) (UniProt P10276). Description: ATG_DR5_RAR_CIS: Attagene CIS-FACTORIAL HepG2 Assay for human Retinoic Acid Receptor Alpha (RARE), DR5 submotif (AID 2282934). The settings on record: HepG2 Attagene cis-factorial RARE DR5 reporter, mRNA; actives raise or lower the signal. The procedure, abridged:
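HepG2, transient cis-reporter transfection, 24 h exposure. mRNA readout: RT-PCR, FAM label, HpaI cut, capillary electrophoresis. DMSO baseline, gain/loss fitting.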

Experiment [20] deals with Bile acid receptor (Homo sapiens) (UniProt Q96RI1). Description: ATG_IR1_CIS: Attagene CIS-FACTORIAL HepG2 Assay for human Nuclear Receptor Subfamily 1 Group H Member 4 (NR1H4), IR1 submotif (AID 2282946). The settings on record: IR1 reporter transcription, actives raise or lower the signal. The method in brief: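 HepG2 cells transiently transfected with multiplexed cis-element reporter units read endogenous transcription factor activity. After 24 h compound exposure, reporter mRNA was quantified by RT-PCR, fluorescent labelling, HpaI digestion and capillary electrophoresis; bidirectional fitting versus DMSO baseline.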
Chain of Bile acid receptor (Homo sapiens) (Q96RI1 whole entry, looked up): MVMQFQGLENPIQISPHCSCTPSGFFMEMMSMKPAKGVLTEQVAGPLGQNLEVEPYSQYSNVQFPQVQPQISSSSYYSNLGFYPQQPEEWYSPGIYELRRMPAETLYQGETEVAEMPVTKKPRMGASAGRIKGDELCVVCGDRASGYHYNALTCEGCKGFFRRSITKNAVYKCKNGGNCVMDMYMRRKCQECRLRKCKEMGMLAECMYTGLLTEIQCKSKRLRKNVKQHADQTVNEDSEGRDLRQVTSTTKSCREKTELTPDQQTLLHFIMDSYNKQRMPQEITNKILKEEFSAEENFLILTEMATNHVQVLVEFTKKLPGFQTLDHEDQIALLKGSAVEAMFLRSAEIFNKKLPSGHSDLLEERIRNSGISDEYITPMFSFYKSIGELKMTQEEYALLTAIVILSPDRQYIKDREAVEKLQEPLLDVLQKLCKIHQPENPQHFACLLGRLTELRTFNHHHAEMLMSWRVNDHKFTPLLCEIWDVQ

The source made the active and inactive calls. Rule for the calls: active = hit-call score of the fitted dose curve at least 0.9, where 1 is the maximum; inactive = score below 0.9.

Chain of Aryl hydrocarbon receptor (Homo sapiens) (P35869 whole entry, looked up): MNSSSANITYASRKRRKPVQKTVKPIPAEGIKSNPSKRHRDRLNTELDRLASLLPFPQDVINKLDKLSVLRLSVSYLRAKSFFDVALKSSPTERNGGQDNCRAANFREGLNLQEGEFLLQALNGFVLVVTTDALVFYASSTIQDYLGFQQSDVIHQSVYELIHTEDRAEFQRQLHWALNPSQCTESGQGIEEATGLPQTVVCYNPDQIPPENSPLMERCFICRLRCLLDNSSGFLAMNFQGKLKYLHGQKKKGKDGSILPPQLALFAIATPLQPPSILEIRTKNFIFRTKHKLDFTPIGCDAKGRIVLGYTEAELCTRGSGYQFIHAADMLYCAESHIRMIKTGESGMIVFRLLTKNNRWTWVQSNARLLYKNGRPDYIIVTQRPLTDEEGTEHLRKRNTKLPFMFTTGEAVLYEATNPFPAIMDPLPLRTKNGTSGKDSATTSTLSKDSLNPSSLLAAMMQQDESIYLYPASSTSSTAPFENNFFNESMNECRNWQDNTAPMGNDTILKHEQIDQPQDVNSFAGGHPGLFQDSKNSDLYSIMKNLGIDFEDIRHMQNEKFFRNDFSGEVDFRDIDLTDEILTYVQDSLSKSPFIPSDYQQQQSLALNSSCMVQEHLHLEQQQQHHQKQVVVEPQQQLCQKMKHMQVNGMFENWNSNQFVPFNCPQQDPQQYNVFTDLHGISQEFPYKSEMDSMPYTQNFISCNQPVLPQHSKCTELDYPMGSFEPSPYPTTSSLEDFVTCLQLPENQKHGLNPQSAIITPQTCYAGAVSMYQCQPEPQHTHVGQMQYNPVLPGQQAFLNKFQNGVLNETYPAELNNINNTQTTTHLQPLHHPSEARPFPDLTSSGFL
Chain of CCAAT/enhancer-binding protein beta (Homo sapiens) (P17676 whole entry, looked up): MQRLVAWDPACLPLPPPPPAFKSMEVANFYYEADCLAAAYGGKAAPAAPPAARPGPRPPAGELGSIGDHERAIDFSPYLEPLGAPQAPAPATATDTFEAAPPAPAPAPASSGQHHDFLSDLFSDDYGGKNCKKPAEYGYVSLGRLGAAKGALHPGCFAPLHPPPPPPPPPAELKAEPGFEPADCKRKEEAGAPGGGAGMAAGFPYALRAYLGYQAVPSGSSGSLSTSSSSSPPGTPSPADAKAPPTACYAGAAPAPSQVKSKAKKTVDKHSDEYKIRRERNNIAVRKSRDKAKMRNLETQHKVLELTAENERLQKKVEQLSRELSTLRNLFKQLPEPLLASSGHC
Chain of Hepatocyte nuclear factor 3-beta (Homo sapiens) (Q9Y261 whole entry, looked up): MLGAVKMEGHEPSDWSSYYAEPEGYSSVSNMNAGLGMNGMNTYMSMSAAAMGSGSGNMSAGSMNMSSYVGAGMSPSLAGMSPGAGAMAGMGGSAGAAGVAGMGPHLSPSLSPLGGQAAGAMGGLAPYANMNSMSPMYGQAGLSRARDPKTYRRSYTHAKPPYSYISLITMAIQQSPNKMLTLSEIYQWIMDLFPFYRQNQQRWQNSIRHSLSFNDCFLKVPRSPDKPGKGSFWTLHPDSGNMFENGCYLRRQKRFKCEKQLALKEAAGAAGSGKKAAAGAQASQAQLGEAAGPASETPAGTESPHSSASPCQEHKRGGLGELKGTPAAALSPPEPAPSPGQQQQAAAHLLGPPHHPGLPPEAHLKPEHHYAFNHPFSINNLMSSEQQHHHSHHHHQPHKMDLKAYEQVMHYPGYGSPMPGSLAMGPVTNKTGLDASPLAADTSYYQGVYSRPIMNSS
Chain of Retinoic acid receptor alpha (Homo sapiens) (P10276 whole entry, looked up): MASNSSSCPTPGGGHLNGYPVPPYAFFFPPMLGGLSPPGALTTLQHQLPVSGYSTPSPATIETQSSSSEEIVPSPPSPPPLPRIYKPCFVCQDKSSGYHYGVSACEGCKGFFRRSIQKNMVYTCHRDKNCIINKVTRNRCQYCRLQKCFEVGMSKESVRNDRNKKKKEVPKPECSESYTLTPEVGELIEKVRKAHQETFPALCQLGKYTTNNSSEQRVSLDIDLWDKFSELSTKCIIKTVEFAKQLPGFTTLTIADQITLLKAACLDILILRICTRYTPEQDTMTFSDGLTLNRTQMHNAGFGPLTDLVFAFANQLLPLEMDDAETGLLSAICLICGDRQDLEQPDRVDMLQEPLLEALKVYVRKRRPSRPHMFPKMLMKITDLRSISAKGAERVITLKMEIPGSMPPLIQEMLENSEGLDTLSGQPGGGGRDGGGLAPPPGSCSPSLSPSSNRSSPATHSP

Consider `CC1(C)CCC[C@]2(C)[C@H]3CCO[C@]3(C)CC[C@@H]12`, for which the outcome in [1], in experiment [2], in [3], in experiment [4], in experiment [5] and in [7] was inactive. Besides, the outcome in experiment [8], in [9], in experiment [11], in experiment [12], in experiment [13] and in experiment [14] was inactive. For the same molecule, in [15], the molecule was called inactive. The values for the half-maximal activity concentration (AC50) in experiment [6] and in experiment [10] were 151 µM (active) and 58.3 µM (active), respectively.

For the molecule `CCCCC(CC)COC(C)=O` (configuration not stated), the molecule was classed as inactive in experiment [1], in experiment [2], in experiment [3], in experiment [4], in [5] and in [6]. Besides, the call in experiment [7], in experiment [8], in experiment [9], in experiment [16], in experiment [11] and in experiment [12] was inactive. Also, the call in [17], in experiment [14], in experiment [15] and in [18] was inactive.

Consider `O=C1CCCC=CCCCCCCCCCC1`, for which the molecule was classed as inactive in experiment [1], in experiment [2], in [5], in experiment [7], in experiment [8] and in [19]. Besides, the result in experiment [10], in experiment [16], in experiment [11], in [12], in experiment [13] and in experiment [17] was inactive. The call in [15], in experiment [18] and in experiment [20] was inactive. In addition, the AC50 – broadly, the concentration giving half of the maximal activity seen – was 44.1 µM (active) in experiment [3], 33.4 µM (active) in experiment [4] and 50.3 µM (active) in experiment [6].

`Cc1cc(C)nc(NS(=O)(=O)c2ccc(N)cc2)n1`: the call in [1], in [2], in experiment [3], in experiment [4], in experiment [5] and in experiment [6] was inactive. Besides, the result in [7], in experiment [8], in [9], in [10], in experiment [16] and in [11] was inactive. Moreover, the result in experiment [13], in experiment [17], in experiment [14], in [15], in experiment [18] and in experiment [20] was inactive.
